The nature of experiment [1]: Validation screen for small molecules that induce DNA re-replication in SW480 colon adenocarcinoma cells (AID 504364). The gist of the method:
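250 cells/well; compound pinned in; 48 hr, 37 C, 5% CO2; Hoechst added, 40 min; nuclear fluorescence imaged, 405 ex / 500-530 em; re-replication scored as increase in high-intensity nuclei.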

Experiment [2] addresses Peptidyl-prolyl cis-trans isomerase NIMA-interacting 1 (Homo sapiens) (UniProt Q13526). In words: qHTS Validation Assay to Find Inhibitors of Pin1 (AID 504536; active = well fitted inhibition curve with a large enough effect in the polarisation, with a control signal flat, not every such curve was filed as active; the % refers to the polarisation; also: potency is read from the fitted curve at half-maximal effect). The gist of the method: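 Fluorescence polarization competition: compounds (titration) displace HiFluor-488-labeled Pin1-1b peptide from Pin1 (0.3 uM final) in pH 7.5 HEPES buffer with DTT, 10 min at room temperature; %Activity normalized to no-enzyme wells, curves fitted.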
Background: qHTS replaces the single test concentration by a dilution series.

Experiment [3] addresses Phosphoglycerate kinase, glycosomal (Trypanosoma brucei brucei) (UniProt P07378). Description: qHTS Validation Assay to Find Inhibitors of Phosphoglycerate Kinase (AID 504547). Also: potency is read from the fitted curve at half-maximal effect. The gist of the method:
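Substrate/PGK mix plus compound; reaction started with GAPDH (100nM final) to form 1,3-BPG; 60 min RT; Kinase-Glo Plus 10 min; luminescence. TEA 100mM pH 7.6, MgCl2 5mM, Tween-20 0.01%.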

The target of experiment [4] is phosphoglycerate mutase (Leishmania major) (UniProt Q4Q090). In words: qHTS Validation Assay to Find Inhibitors of Phosphoglycerate Mutase (AID 504548). Also: series mostly up to about 58 µM. Particulars: Potency: inhibition qHTS. The gist of the method: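 Lm PGAM 1.25nM final; 100 mM TEA pH 7.6, 5 mM MgCl2, 0.01% Tween-20; 45 min RT; Kinase-GloPlus, 10 min; end-point luminescence. Enzyme-free wells as negative controls.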

A short description of experiment [5]: Inducers of the Endoplasmic Reticulum Stress Response (ERSR) in human glioma: Validation (AID 504836). The gist of the method: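 Stably transfected U87-MG human glioma cells carrying a GRP78-based luminescent sensor were seeded at 1000 cells/well, pin-dosed with compounds and incubated 16 h. Luciferase reagent was then added, and end-point luminescence was read after 10 min at room temperature.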

Experiment [6] concerns the target Ubiquitin carboxyl-terminal hydrolase 1 (Homo sapiens) (UniProt O94782). In words: Inhibitors of USP1/UAF1: Pilot qHTS (AID 504865). Also: nearly all actives have a fitted effect of over 35% in size. Also: potency is read from the fitted curve at half-maximal effect. The gist of the method: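 In 50mM HEPES pH 7.8 containing 0.5mM EDTA, 1mM TCEP, 0.1 mg/ml BSA and 0.01% Tween-20, 1nM USP1/UAF1 is exposed to compound for 15 min, then Ub-Rho (150nM final) is added and fluorescence is read over time.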

The nature of experiment [7]: qHTS for Inhibitors of ATXN expression: Validation of Cytotoxic Assay (AID 588349). The gist of the method:
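Read-out: ATP-based luminescence (CellTiter Glo) reflecting viability of HEK293 cells after 72 hr incubation at 37 degrees C with a concentration series of each compound.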

A short description of experiment [8]: qHTS for Inhibitors of ATXN expression: Validation (AID 588378). Also: series mostly up to about 57 µM; nearly all actives have a fitted effect of over 75% in size. The gist of the method:
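Compounds were pinned onto attached HEK293 cells carrying an ATXN2-firefly luciferase construct and incubated 24 hrs at 37 degrees C. Each well then received a fluorescent viability reagent followed by luciferase substrate for end-point luminescence.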

The target in experiment [9] is DNA dC->dU-editing enzyme APOBEC-3G (Homo sapiens) (UniProt Q9HC16). Description: qHTS for inhibitors of Vif-A3G interactions: Validation (AID 588379). In a few lines:
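HeLa cells stably expressing Vif and A3G-eYFP, 700 cells/well, incubated overnight at 37 deg C, then exposed to compound overnight at 37 deg C. Inhibition of Vif-mediated degradation read as increased yellow fluorescence (Ex 488/Em 500-530) by laser-scanning cytometry.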

Unmarked numbers belong to inactive results. Inconclusive results are not listed. Activity calls are given as the source filed them. Unless noted, calls follow the shape of the dose curve; as a rule, active = well fitted curve in the direction sought with a large enough effect; inconclusive = small, poorly fitted or top-dose-only effect, or another doubt; inactive = no such curve, though single readings can be large; an effect the other way counts as inactive or inconclusive.

Sequence of Phosphoglycerate kinase, glycosomal (Trypanosoma brucei brucei) (P07378 whole entry, looked up): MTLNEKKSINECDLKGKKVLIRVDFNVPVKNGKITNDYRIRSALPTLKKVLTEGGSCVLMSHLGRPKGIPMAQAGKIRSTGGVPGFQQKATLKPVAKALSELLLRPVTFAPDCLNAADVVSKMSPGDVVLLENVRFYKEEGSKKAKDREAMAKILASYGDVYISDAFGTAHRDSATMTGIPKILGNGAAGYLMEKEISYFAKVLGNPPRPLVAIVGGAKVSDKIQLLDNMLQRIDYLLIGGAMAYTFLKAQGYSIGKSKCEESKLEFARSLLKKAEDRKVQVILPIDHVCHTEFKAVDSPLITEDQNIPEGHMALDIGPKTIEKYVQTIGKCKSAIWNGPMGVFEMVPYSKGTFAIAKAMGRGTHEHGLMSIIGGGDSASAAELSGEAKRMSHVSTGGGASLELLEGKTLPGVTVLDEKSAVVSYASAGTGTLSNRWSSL
Sequence of Ubiquitin carboxyl-terminal hydrolase 1 (Homo sapiens) (O94782 whole entry, looked up): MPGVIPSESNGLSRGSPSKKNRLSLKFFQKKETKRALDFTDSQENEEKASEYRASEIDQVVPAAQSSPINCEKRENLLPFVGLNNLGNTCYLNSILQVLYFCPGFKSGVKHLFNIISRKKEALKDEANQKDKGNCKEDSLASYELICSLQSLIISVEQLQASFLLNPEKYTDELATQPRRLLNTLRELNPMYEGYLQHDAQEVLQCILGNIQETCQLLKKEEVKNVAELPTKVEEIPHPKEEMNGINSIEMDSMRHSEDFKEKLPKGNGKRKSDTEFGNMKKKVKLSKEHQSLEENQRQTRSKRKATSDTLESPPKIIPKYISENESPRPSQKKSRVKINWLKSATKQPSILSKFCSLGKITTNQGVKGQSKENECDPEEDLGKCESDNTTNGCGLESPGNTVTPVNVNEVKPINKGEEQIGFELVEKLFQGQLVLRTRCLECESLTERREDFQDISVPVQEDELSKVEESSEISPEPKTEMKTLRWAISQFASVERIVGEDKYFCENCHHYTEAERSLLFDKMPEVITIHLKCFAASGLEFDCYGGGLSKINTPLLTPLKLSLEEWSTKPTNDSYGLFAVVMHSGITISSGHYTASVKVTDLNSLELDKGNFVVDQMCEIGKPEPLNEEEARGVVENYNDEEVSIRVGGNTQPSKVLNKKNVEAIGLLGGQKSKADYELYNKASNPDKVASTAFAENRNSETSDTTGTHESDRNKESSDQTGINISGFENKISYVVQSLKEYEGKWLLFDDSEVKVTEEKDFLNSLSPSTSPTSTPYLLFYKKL
Sequence of phosphoglycerate mutase (Leishmania major) (Q4Q090 1-553): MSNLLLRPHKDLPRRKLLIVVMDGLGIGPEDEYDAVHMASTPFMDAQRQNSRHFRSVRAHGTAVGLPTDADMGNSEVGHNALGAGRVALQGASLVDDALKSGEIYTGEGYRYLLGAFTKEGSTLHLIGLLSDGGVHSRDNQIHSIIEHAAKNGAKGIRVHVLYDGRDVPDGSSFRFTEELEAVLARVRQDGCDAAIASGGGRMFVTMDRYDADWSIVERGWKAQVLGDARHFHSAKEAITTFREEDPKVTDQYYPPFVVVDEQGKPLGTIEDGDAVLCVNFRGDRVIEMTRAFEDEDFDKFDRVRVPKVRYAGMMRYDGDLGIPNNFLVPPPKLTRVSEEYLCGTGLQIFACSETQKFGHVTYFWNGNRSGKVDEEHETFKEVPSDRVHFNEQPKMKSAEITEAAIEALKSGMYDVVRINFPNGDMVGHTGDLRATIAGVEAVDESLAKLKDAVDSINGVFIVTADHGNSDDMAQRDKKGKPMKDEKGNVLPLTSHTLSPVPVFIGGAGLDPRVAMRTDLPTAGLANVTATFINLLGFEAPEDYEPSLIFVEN
Sequence of Peptidyl-prolyl cis-trans isomerase NIMA-interacting 1 (Homo sapiens) (Q13526 whole entry, looked up): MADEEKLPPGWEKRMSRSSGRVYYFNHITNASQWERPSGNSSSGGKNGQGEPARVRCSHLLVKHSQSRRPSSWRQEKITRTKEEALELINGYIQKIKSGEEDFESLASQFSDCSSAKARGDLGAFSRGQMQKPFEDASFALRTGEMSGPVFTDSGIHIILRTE
Sequence of DNA dC->dU-editing enzyme APOBEC-3G (Homo sapiens) (Q9HC16 whole entry, looked up): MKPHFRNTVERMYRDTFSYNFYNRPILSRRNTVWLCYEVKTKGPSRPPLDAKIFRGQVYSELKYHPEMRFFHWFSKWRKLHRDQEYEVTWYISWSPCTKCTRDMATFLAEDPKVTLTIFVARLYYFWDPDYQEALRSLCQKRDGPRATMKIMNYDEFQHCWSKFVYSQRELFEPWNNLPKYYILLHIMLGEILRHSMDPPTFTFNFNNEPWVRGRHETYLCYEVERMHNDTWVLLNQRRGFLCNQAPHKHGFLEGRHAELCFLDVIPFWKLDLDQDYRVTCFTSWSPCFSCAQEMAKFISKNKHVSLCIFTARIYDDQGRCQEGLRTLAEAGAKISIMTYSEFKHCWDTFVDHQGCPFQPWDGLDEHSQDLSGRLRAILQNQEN

Turning to `CC(N)Cc1c[nH]c2ccc(O)cc12` (centres undefined), the Potency result in [1], in [2], in experiment [3], in [4], in [6] and in experiment [7] was “inactive” throughout. The Potency entry in experiment [8] is “inactive”. Further, in experiment [5], the compound was called inactive.
For `NC(N)=NOCC[C@H](N)C(=O)O`, the Potency result in experiment [1], in [2], in experiment [3], in experiment [4], in experiment [6] and in experiment [8] was “inactive” in each case. Further, the outcome in [5] and in [9] was inactive.
As for `CC(Cc1ccc(OCC(=O)O)cc1)NCC(O)c1cccc(Cl)c1` (centres undefined), the Potency entry in [1], in [2], in experiment [3], in experiment [4], in experiment [6] and in experiment [8] was “inactive” throughout. Moreover, the outcome in experiment [5] was inactive.
On to `COc1ccc2c(c1)[C@@]13CCCC[C@H]1[C@@H](C2)NCC3`, for which the Potency entry in experiment [1], in experiment [2], in experiment [3], in experiment [4] and in [7] was “inactive” throughout. The outcome in experiment [5] was inactive.
`CCCN1CCCC2Cc3[nH]ncc3CC21` (centres undefined): the Potency result in experiment [1] was “inactive”.
For `CC(N)c1cccc(Cl)c1Cl` (centres undefined), the Potency result in experiment [1], in experiment [2], in experiment [3], in [4], in experiment [6] and in experiment [7] was “inactive” each time. Further, the Potency result in [8] is “inactive”. For the same compound, the compound was classed as inactive in [5].
Consider `CN1C2CCC1CC(OC(c1ccccc1)c1ccccc1N)C2` (centres undefined), for which the Potency result in experiment [1], in experiment [2], in experiment [3], in experiment [4] and in experiment [6] was “inactive” throughout. In [5], the compound was classed as inactive.
Consider `CN1CCc2cccc(Cl)c2CC1`, for which the Potency result in experiment [1], in [2], in [3], in [4], in experiment [6] and in [7] was “inactive” throughout. In addition, in experiment [8], the Potency entry was “inactive”. Also, the compound was called inactive in experiment [5].
As to `NNC(=O)c1ccc(O)cc1`, the Potency entry in experiment [1], in [2], in experiment [3], in experiment [4], in experiment [6] and in experiment [7] was “inactive” each time. In addition, the Potency entry in experiment [8] is “inactive”. Moreover, the compound was called inactive in experiment [5].
`NC(=O)CI`: the Potency result in [1], in experiment [2], in [3], in [4], in experiment [6] and in experiment [7] was “inactive” each time. The Potency result in experiment [8] was “inactive”. In addition, the compound was called inactive in experiment [5].
`CCCCCCC(C)(C)c1ccc([C@@H]2C[C@H](O)CC[C@H]2CCCO)c(O)c1`: the Potency result in [1], in experiment [2], in experiment [3] and in [4] was “inactive” in each case. Moreover, in experiment [5], the outcome was inactive.
As to `NC(=O)c1ccc(OCC(O)CN2CC=C(c3ccc(F)cc3)CC2)cc1` (centres undefined), the Potency result in experiment [1], in experiment [2], in [3], in [4], in experiment [6] and in experiment [7] was “inactive” in each case. Also, in [8], the Potency result is “inactive”. In addition, the result in experiment [5] was inactive.
On to `NC(Cc1ccc(N(CCCl)CCCl)cc1)C(=O)O` (centres undefined), for which the Potency result in experiment [1], in [2], in [3], in experiment [4], in experiment [6] and in experiment [7] was “inactive” in each case. Moreover, the call in [5] was inactive.
For `CC12NC(Cc3ccccc31)c1ccccc12` (centres undefined), the Potency result in [1], in [2], in experiment [3], in experiment [4], in experiment [6] and in [7] was “inactive” each time. In addition, in experiment [8], the Potency result is “inactive”. In [5], the compound was called inactive.
For the compound `C#CCN[C@H](C)Cc1ccccc1`, the Potency entry in experiment [1], in experiment [2], in experiment [3], in [4], in [6] and in experiment [7] was “inactive” in each case. Further, the Potency result in experiment [8] was “inactive”. For the same compound, the compound was classed as inactive in experiment [5].
For `CCCN(CCC)CCc1ccc(O)c(O)c1`, the Potency entry in experiment [1], in [2], in experiment [3], in experiment [4], in experiment [6] and in experiment [7] was “inactive” throughout. The Potency result in experiment [8] was “inactive”. Moreover, the compound was classed as inactive in [5].
For the compound `CCCN(CCC)C1Cc2cc(OC)c(OC)cc2C1`, the Potency result in experiment [1], in experiment [2], in experiment [3], in experiment [4], in [6] and in experiment [7] was “inactive” in each case. In addition, the Potency entry in experiment [8] is “inactive”. For the same compound, the compound was classed as inactive in experiment [5] and in [9].
As for `NCC(CP(=O)(O)O)c1ccc(Cl)cc1` (centres undefined), the Potency result in [1], in experiment [2], in experiment [3], in experiment [4], in experiment [6] and in experiment [7] was “inactive” throughout. The Potency entry in experiment [8] was “inactive”. Moreover, in experiment [5], the result was inactive.
As for `NC(C(=O)O)c1cc(=O)[nH]o1` (centres undefined), the Potency result in [1], in experiment [2], in experiment [3], in [4], in [6] and in experiment [7] was “inactive” each time. Further, in experiment [8], the Potency entry is “inactive”. Also, in experiment [5], the result was inactive.
With `CN(N=O)c1ccc(O)c(O)c1`, the Potency entry in experiment [1], in experiment [4], in [7] and in experiment [8] was “inactive” in each case. Also, the Potency was 4.78 µM (active) in experiment [2], 6.01 µM (active) in [3] and 22.4 µM (active) in experiment [6]. In experiment [5], the compound was called inactive.
For the compound `C[Se]C[C@H](N)C(=O)O`, the Potency result in experiment [1], in experiment [2], in experiment [3], in experiment [4], in experiment [6] and in experiment [7] was “inactive” throughout. In addition, the result in [5] was inactive.
Consider `NC(=O)c1cc(N2CC2)c([N+](=O)[O-])cc1[N+](=O)[O-]`, for which the Potency entry in [1], in experiment [2], in experiment [3], in experiment [4], in [6] and in experiment [7] was “inactive” each time. In addition, in experiment [8], the Potency result was “inactive”. For the same compound, the call in experiment [5] was inactive.
With `O=C1CC[C@@]2(O)C3Cc4ccc(O)c5c4C2(CCN3CC2CC2)[C@H]1O5` (some centres undefined), the Potency result in experiment [1], in [2], in experiment [3], in experiment [4], in [6] and in experiment [7] was “inactive” in each case. For the same compound, the Potency entry in [8] was “inactive”. The compound was classed as inactive in [5].
In the case of `CC(C)(C)c1o[nH]c(=O)c1CC(N)C(=O)O` (centres undefined), the Potency result in experiment [1], in experiment [2], in experiment [3], in experiment [4], in experiment [6] and in experiment [7] was “inactive” each time. In experiment [8], the Potency entry is “inactive”. For the same compound, the result in experiment [5] was inactive.
On to `N[C@@H](CCl)C(=O)O`, for which the Potency result in experiment [1], in experiment [2], in [3], in experiment [4], in experiment [6] and in [7] was “inactive” throughout. In [8], the Potency entry is “inactive”. Besides, the compound was called inactive in experiment [5].
For the compound `OCc1cnc[nH]1`, the Potency result in experiment [1], in [2], in [3], in [4], in experiment [6] and in experiment [7] was “inactive” in each case. Besides, the Potency result in experiment [8] is “inactive”. In addition, in experiment [5], the result was inactive.
As for `CCN(CCCl)Cc1ccccc1Br`, the Potency entry in experiment [1], in [2], in experiment [3], in [4], in [6] and in [7] was “inactive” in each case. The Potency result in experiment [8] is “inactive”. The call in experiment [5] was inactive.
In the case of `C[C@@H]1O[C@H](C[N+](C)(C)C)CS1`, the Potency entry in [1], in [2], in experiment [3], in experiment [4], in experiment [6] and in experiment [7] was “inactive” each time. Besides, in experiment [8], the Potency result is “inactive”. In addition, the compound was classed as inactive in experiment [5].
Consider `COC(=O)N1CCN(C(=O)Cc2ccc(Cl)c(Cl)c2)C(CN2CCCC2)C1` (centres undefined), for which the Potency result in experiment [1], in [2], in experiment [3], in experiment [4] and in [6] was “inactive” throughout. For the same compound, in experiment [5], the compound was classed as inactive.

The values above are taken from PubChem BioAssay (NCATS).
